The campaign covered roughly 310,000 compounds. About 14,000 (4.5%) showed an effect of 50% or more. Effects have a minus sign here. The list comes from a sample in which strong results are over-represented; it also holds similar structures and randomly drawn compounds.
What follows are compounds tested against human ether-à-go-go-related gene (hERG) potassium channel (human, UniProt Q12809) (assay: primary screen, population patch clamp on CHO cells stably expressing hERG; higher = less effect of the substance).
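Also: peak tail current of the secondary pulse compared with the same well before compound.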

human ether-à-go-go-related gene (hERG) potassium channel, sequence (Q12809 whole entry, looked up): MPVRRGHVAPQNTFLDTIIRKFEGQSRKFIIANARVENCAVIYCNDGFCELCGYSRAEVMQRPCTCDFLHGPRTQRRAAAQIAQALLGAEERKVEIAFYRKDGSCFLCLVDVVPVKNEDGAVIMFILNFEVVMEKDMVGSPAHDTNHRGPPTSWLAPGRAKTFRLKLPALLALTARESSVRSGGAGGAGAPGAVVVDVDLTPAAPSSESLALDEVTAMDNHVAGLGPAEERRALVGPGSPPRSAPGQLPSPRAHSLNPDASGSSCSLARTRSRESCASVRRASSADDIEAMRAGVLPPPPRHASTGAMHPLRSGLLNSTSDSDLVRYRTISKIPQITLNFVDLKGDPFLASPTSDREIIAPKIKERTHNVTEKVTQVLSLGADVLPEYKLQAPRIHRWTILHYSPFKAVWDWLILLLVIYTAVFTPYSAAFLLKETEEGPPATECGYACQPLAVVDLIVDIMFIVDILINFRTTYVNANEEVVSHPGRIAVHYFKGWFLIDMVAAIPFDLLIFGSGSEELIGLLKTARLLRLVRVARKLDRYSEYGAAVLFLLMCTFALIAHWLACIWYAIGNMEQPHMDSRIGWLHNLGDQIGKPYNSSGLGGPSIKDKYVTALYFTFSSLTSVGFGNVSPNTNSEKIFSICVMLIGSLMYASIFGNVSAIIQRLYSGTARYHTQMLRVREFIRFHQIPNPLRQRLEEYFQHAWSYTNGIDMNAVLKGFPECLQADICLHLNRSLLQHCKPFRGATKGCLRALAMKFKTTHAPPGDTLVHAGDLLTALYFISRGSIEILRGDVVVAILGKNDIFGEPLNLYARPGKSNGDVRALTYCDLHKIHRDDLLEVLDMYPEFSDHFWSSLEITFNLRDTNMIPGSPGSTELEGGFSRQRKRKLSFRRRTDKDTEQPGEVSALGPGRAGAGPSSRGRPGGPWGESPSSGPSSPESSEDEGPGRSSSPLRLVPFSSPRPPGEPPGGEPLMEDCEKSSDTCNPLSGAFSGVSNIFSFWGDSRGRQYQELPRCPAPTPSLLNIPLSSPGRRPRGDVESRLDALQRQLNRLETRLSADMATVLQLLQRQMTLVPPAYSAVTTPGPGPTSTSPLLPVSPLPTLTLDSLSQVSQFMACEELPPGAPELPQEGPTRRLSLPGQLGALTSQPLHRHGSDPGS

Row | Compound | hERG current change (%, negative = inhibition) at 10uM [%]
1 | Cc1ccc(C(=O)NNC(=O)C2CCN(c3nc(C)cc(C)n3)CC2)cc1 | 4.83
2 | CCn1c(=O)cc(SCC(=O)NCCCN2CCC(C)CC2)c2ccccc21 | -13
3 | CCOC(=O)C1CCN(C2=NC(=O)/C(=C/c3ccc(OC)c(OC)c3)S2)CC1 | -17.8
4 | CCC(C)c1ccc(NC(=S)NC2CCN(Cc3ccccc3)CC2)cc1 (centres unmarked) | -61.8
5 | CCCn1ncc(CN2CCCC(C(=O)c3cccc(OC(C)C)c3)C2)c1C (centres unmarked) | -48.8
6 | COc1ccccc1C(=O)COC(=O)CNC(=O)c1ccc(Br)o1 | -50.7
7 | COc1ccc(CN(C)Cc2c(O)ccc3cc(Br)ccc23)cc1OC | -37.3
8 | COc1ccccc1-n1cnnc1SCC(=O)Nc1ncc(Cl)cc1Cl | -0.265
9 | CC(C)CCN1CCN(C2CCN(c3ccccc3)CC2)CC1CCO (centres unmarked) | -60.9
10 | CN(C(=O)Nc1ccccc1)C1CCCCC1 | 10.2
11 | Cc1ccc(NC(=O)c2ccc(Cl)c(S(=O)(=O)N3CCCCCC3)c2)nc1 | -57.9
12 | O=P(O)(Oc1ccccc1)OC(c1ccccc1)C(F)(F)C(F)(F)F (centres unmarked) | 27.3
13 | CCCn1nnc(NC(=O)c2ccc(Cl)cc2Cl)n1 | 2.23
14 | CCOc1ccc2nc(NCCNC(=O)C(C)C)c(C)cc2c1 | -61
15 | Cn1c(=O)cc(SCC(=O)NCCN2CCN(c3ccccc3F)CC2)c2cc(Cl)ccc21 | -54.1
16 | COc1ccc(CN2CCN(Cc3ccc(OC)c(OC)c3OC)CC2)cc1.O=C(O)C(=O)O | -41.3
17 | COc1ccc(-c2cc(=O)oc3cc(OC(C)C(=O)O)ccc23)cc1 (centres unmarked) | 6.26
18 | COC(=O)C1=C(C)NC(=S)N(C(C)=O)C1c1ccccc1 (centres unmarked) | -8.87
19 | CN(CC(=O)Nc1ccc(F)c(F)c1F)C(=O)C1CCC1 | 9.13

Row | Compound | hERG current change (%, negative = inhibition) at 10uM [%]
20 | Cc1ccc(OCC(=O)Nc2ccccc2F)cc1 | -0.548
21 | Cc1ccc(S(=O)(=O)N2CCCC(C(=O)NCCC3=CCCCC3)C2)cc1 (centres unmarked) | -4.03
22 | Cc1nnc(NC(=O)CSc2nc3c(c(=O)n2C)SC(C)C3)s1 (centres unmarked) | 4.1
23 | COCC(C)n1c(-c2ccc3c(c2)NC(=O)CO3)csc1=Nc1ccc(OC(F)F)cc1 (centres unmarked) | 2.76
24 | NC(=S)NNC(=O)/C(=C/c1ccc(Br)cc1)NC(=O)c1ccccc1 | 40
25 | COc1ccc(Cl)cc1NC(=O)C1(c2cccs2)CCOCC1 | -17.8
26 | COC(=O)c1c(NC(=O)c2ccco2)sc2c1CCN(C(C)C)C2.Cl | -62.5
27 | CC(c1ccccc1)N1C(=O)/C(=C/c2ccncc2)SC1=S (centres unmarked) | 3.24
28 | O=C(COc1ccc(Br)cc1)N(Cc1ccco1)C1CCS(=O)(=O)C1 (centres unmarked) | -50.6
29 | c1ccc(Cn2cc(CSc3ccccc3)nn2)cc1 | -11
30 | O=C(CNC(=O)c1ccc(F)cc1)N/N=C/c1cn[nH]c1-c1ccccc1 | -18.1
31 | O=C(NCCc1ccc(Cl)cc1)C(=O)c1c[nH]c2ccccc12 | -10.8
32 | CCc1ccc(NC(=O)Nc2cc(C(=O)NCC3CCCO3)ccc2N2CC3CC(C2)c2cccc(=O)n2C3)cc1 (centres unmarked) | -17.6
33 | Cn1ccnc1SCC(=O)n1c2c(c3ccccc31)CCCC2 | -4.61
34 | CCN(CC)CC(O)COC(c1ccccc1)c1ccccc1 (centres unmarked) | -57.8
35 | CCN(CC)S(=O)(=O)c1ccc(N2CCOCC2)c(NC(=O)CNCCc2ccccc2)c1.O=C(O)C(=O)O | -63.8
36 | COc1ccc(/C=N/Nc2cc(C)nc3ccc(OC)cc23)c(OC)c1 | -50.1
37 | Cc1ccc(C(=O)Nc2ncc(Cc3ccc(F)cc3)s2)o1 | -2.85
38 | COc1ccc(CNS(=O)(=O)c2ccc(-n3cnnn3)c(C)c2)cc1 | -15.3

Row | Compound | hERG current change (%, negative = inhibition) at 10uM [%]
39 | CCNS(=O)(=O)c1cc(-c2nnc(OC)c3ccccc23)ccc1C | -37.3
40 | CCCCSc1n[nH]c(N)n1 | 14
41 | CC1CCCN(CC(=O)N2c3ccccc3Sc3ccccc32)C1 (centres unmarked) | 1.98
42 | CCCn1c(SCc2ccc(Cl)cc2)nc2c1c(=O)[nH]c(=O)n2C | 0.36
43 | S=c1nc(C2CCCCC2)n(-c2ccccc2)[nH]1 | 15.6
44 | O=C(c1cccs1)N1CCN(c2nc3ccccc3s2)CC1 | 0.757
45 | CC1CN(c2oc(COc3ccc(Cl)cc3Cl)nc2C#N)CC(C)O1 (centres unmarked) | -13.6
46 | CC(=O)Oc1ccccc1/C=C/c1ccc2ccccc2[n+]1C.[I-] | 11.3
47 | CCCN1CCC(=O)N(CCSc2ccccc2)CC1 | -15.1
48 | O=C(NCCc1ccc(F)cc1)c1ccc2c(=O)n3c(nc2c1)CCC3 | -45.7
49 | CCCc1ccc(OCC(O)CN2CCN(CCO)CC2)cc1.Cl (centres unmarked) | -13.7
50 | NC1=C([N+](=O)[O-])C(c2ccc3c(c2)OCO3)C2=C(CCCC2=O)O1 (centres unmarked) | 10.8
51 | COCCNC(=S)N/N=C(\C)CCc1ccc2c(c1)OCO2 | -11.6
52 | COc1ccc2c(C)c(C)c(=O)oc2c1OC | 3.4
53 | COc1cc(C(=O)OCC(=O)N2CC(C)OC(C)C2)cc(OC)c1OC (centres unmarked) | 33
54 | O=C(Nc1ccc2nc(-c3ccc4nc[nH]c4c3)[nH]c2c1)c1cccs1 | 17.1
55 | COc1ccc(N(CC(=O)N2CCCCC2)S(=O)(=O)c2c(C)nn(C)c2C)cc1 | 4.36
56 | CCCC1(c2ccccc2)NC(=O)N(CC(=O)c2[nH]c(C)c(C(=O)OCC)c2C)C1=O (centres unmarked) | 12.5

Source: article PMC4336329 (PLoS ONE, 2015)
